Screen size: about 420,000 compounds; about 50,000 (12%) were called active. Roughly 26% stayed inconclusive and do not appear here. What follows is part of a selection rich in actives, with near analogues and random picks from the rest. Values without a mark were called inactive. The call rests on the fitted dose curve; in most records, active means well fitted inhibition curve with a large enough effect; inconclusive means small, poorly fitted or top-dose-only effect; inactive means flat fitted curve, though single readings scatter.
On the % scale 0 is the no-effect control and ±100 the full control effect; potency means the concentration at half of the fitted maximal effect.

The assay in a line: qHTS for Inhibitors of human tyrosyl-DNA phosphodiesterase 1 (TDP1): qHTS in cells in presence of CPT. Further: nearly all actives have a fitted effect of over 55% in size. To be noted: chicken DT40 Tdp1-/-;hTDP1 cells + 20 nM CPT, ATP luminescence, 48 h; series mostly up to 46.2 µM; activity change, negative = growth inhibition: at the top concentration. A digest of the protocol:
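Cell growth measured by CellTiter-Glo luminescence after a minimum 48 h, 37 C compound exposure with 20 nM CPT in Tdp1-knockout DT40 cells stably expressing hTDP1, seeded 400/well; qHTS titration format.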
Regarding `COc1cccc(CNC(=O)C2CCC(CNS(=O)(=O)c3cccs3)CC2)c1` (configuration not stated), the “activity change, negative = growth inhibition” value is -7.39%.
Still for that read-out and setting: for `Cc1ccc2oc(=O)c3cnn(CC(=O)NCc4ccccc4Cl)c3c2c1` the value was 13.6%; for `Cc1ccc(CN(CC(=O)NC2CCCCC2)C(=O)c2csnn2)cc1`, -5.16%; for `O=C(c1nnc(-c2ccc(Cl)cc2)o1)C1CCCC1`, 3.3%.
With `COc1cc(-c2nc(S(=O)(=O)c3ccc(Cl)cc3)c(N(C)C)o2)cc(OC)c1OC`, the “activity change, negative = growth inhibition” value was -27.9%.
The same measure, in the same setting: for `COc1cc(/C=C/C(=O)OCC(=O)NCCCc2ccccc2)ccc1O` the value was -9.29%.
For the molecule `CC1=C/C(=N\OS(=O)(=O)c2ccccc2)C=CC1=O`, the Potency was 0.631 µM (active).
Consider `CC(=O)Nc1ccc(C(=O)CSc2nc3ccc(C)cc3[nH]2)cc1`, for which the “activity change, negative = growth inhibition” value is -0.86%.
On the same count and under the same terms, for `Cc1ccc2nc(CN3CCN(S(=O)(=O)c4ccc(C)c(C)c4)CC3)oc2c1` the value was -22.4%.
For the molecule `Cc1ccc2nc3c(cc(C(=O)NCCc4ccccc4)c(=N)n3CC3CCCO3)c(=O)n2c1` (configuration not stated), the Potency is 20.6 µM (active).
`CCCN1CCc2nc(N3CCN(C)CC3)ncc2C1`: the “activity change, negative = growth inhibition” value was -2.71%.
On the same count and under the same terms, next, `CC(=O)N1c2ccccc2CC1C(=O)N1CCN(c2ccc(F)cc2)CC1` (configuration not stated): -18.4%; `CN(C(=O)CCN1C(=O)/C(=C/c2ccccc2F)SC1=S)C1CCS(=O)(=O)C1` (configuration not stated): -94.6%.
As to `COc1ccc(-n2c(C)cc(C(=O)CSc3nnc(-c4cccs4)o3)c2C)cc1`, the Potency was 16.4 µM (active).
As to `CCOc1ccc(C(C)NC(=O)CN2C(=O)NC3(CCCCC3)C2=O)cc1OCC` (configuration not stated), the “activity change, negative = growth inhibition” value was -1.96%.
For `COc1ccc(S(=O)(=O)N2CCN(C(C)C(=O)Nc3ccc(C(C)C)cc3)CC2)cc1` (configuration not stated), the Potency was 29.1 µM (active).
Turning to `COC(=O)c1ccccc1NC(=O)C1CC(=O)N(c2ccc(OC)cc2)C1` (configuration not stated), the “activity change, negative = growth inhibition” value is -0.242%.
On the same count and under the same terms, next, `COc1ccccc1N1CC(C(=O)NCCN2C(=O)S/C(=C\c3cccnc3)C2=O)CC1=O` (configuration not stated): 4.39%; `Cc1ccc(C(=O)NC(=S)Nc2ccccc2C)cc1`: -10.1%; `O=C(O)CCCC(=O)N1N=C(c2ccco2)CC1c1ccco1` (configuration not stated): 0.547%.
In the case of `Cc1ccc(CNC(=O)CCc2c(C)nc3nc(CNC(=O)OC(C)(C)C)nn3c2C)cc1`, the “activity change, negative = growth inhibition” value was -8.79%.
Take `O=C(CN1CCC(NC(=O)C2CC2)CC1)Nc1ccccc1[N+](=O)[O-]`: the “activity change, negative = growth inhibition” value was -6.93%.
The same measure, in the same setting: for `Cc1ccc(C(=O)O)cc1N1C(=O)CCCC1=O` the value was 9.25%; for `COc1ccc(CC(=O)Nc2ccc(C(=O)NC(C)(C)C)cc2)cc1`, -12.6%; for `COc1cccc(C(=O)n2ccc(-c3cccs3)n2)c1`, 5.04%.
Still for that read-out and setting: for `COCCn1c(=O)[nH]c(=O)c2cc(C(=O)c3cc(OC)ccc3O)cnc21` the value was -23.3%.
As to `CCCCc1c(-c2ccc(Br)cc2)ncn1CCc1ccccc1OC`, the Potency is 1.3 µM (active).
Take `COc1ccc(C(=O)Nc2ccc(-n3nncc3-c3ccccc3)cc2)cc1OC`: the Potency is 3.66 µM (active).
`Cc1ccc(N(C(=O)Cc2cccs2)C(C(=O)NCC2CCCO2)c2ccncc2)cc1` (configuration not stated): the “activity change, negative = growth inhibition” value is 0.789%.
The same measure, in the same setting: next, `CN1C(=O)[C@H]2[C@@H](C3CC3)N3C(=O)CN(Cc4ccccc4)C(=O)[C@@]3(C)[C@H]2C1=O`: 28.2%.
Take `C=CCNC(=O)c1ccc2nc(-c3ccco3)c(-c3ccco3)nc2c1`: the Potency was 11.2 µM (active).
Turning to `Cc1ccc(OC(=O)c2cncc(Br)c2)c(C)c1`, the “activity change, negative = growth inhibition” value was -11.9%.
The same measure, in the same setting: next, `Cc1nc(NNC(=O)c2ccccc2)cc(-c2ccccc2)n1`: -14.5%.
Consider `CCN(CC)CCNCc1ccc(OCc2ccc(Cl)nc2)c(OC)c1`, for which the “activity change, negative = growth inhibition” value is -5.45%.
Still for that read-out and setting: for `c1ccc(-c2ccc(OCCN3CCOCC3)cc2)cc1` the value was -8.28%; for `CCCCCCC(O)(CCN1CCCCC1)c1ccccc1` (configuration not stated), 6.69%; for `O=C(O)c1ccc(/C=C2\SC(=S)N(NC(=O)c3ccc(Br)cc3)C2=O)cc1`, -6.8%.
Take `CC(C)NC(=S)N1CCN(C(c2ccccc2)c2ccccc2)CC1`: the Potency is 29.1 µM (active).
For the molecule `COc1ccccc1-n1ccnc(SCC(=O)NC2CCCCC2)c1=O`, the Potency result was “inactive”.
Same read-out and setting: next, `Cc1ccccc1CNC(=O)CCCn1nc(C)c2sc3ccccc3c2c1=O`: 18.4 µM (active).
Take `CCOc1ccc2c(=O)c(-c3ccc4c(c3)OCCCO4)c(C)oc2c1`: the Potency is 18.4 µM (active).
For `O=C(O)c1ccccc1CSc1nc2ccccc2s1`, the “activity change, negative = growth inhibition” value was -12.8%.
Turning to `CC1CN(S(=O)(=O)c2cccc(C(F)(F)F)c2)CN1C(=O)N1CCOCC1` (configuration not stated), the “activity change, negative = growth inhibition” value was 15.4%.
Regarding `COc1ccc(-c2nc(CN3CCC(C(=O)NCc4ccccc4)CC3)c(C)o2)cc1OC`, the “activity change, negative = growth inhibition” value was -14.1%.
As to `COc1ccc(OC)c(CN2CCN(C(=O)CNC(=O)c3cc(C)cc(C)c3)CC2)c1`, the “activity change, negative = growth inhibition” value is -27.7%.
Same read-out and setting: for `O=C(c1ccc(Cl)nc1)N1CCN(S(=O)(=O)c2ccc3c(c2)OCCO3)CC1` the value was -29.3%; for `COc1ccc2c(c1)N(C)/C(=C1/SC(=S)N(NC(C)=O)C1=O)S2`, -12.3%.
Take `CCCCNC(=O)C(C)N(CCN(C)C)C(=O)CCCCCN1C(=O)NC(c2ccc(Cl)cc2)C(C(=O)OCc2ccccc2)=C1C` (configuration not stated): the Potency is 7.31 µM (active).
For `Cc1ccc2c(=O)cc(C(=O)NCCc3ccc(S(N)(=O)=O)cc3)oc2c1C`, the “activity change, negative = growth inhibition” value is 5.84%.
For `O=C(c1cnccn1)N1CCC2(CCCN(Cc3ccccc3)C2)CC1`, the “activity change, negative = growth inhibition” value is 20.2%.
For `Cc1cccc(-n2c(Cc3cc(=O)[nH]c(=O)[nH]3)nnc2SCC(=O)Nc2cccc(C(F)(F)F)c2)c1`, the “activity change, negative = growth inhibition” value is -2.7%.
For `CCc1cccc(C)c1NC(=O)COC(=O)CC1CCCC1`, the “activity change, negative = growth inhibition” value was 1.82%.
